Experiment [1] can be described thus: CCTE_Shafer_MEA_dev_network_spike_duration_std: CCTE's Neural Network Formation Assay for Standard Deviation of Network Spike Duration, Shafer Lab (AID 2284052).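 Note: hits are decreases in network spike duration SD versus DMSO vehicle.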 The method, boiled down:
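Primary rat cortical neurons on PEI-coated 16-electrode MEA wells, exposed from plating day 0 through day 12 with compound renewed at DIV 5 and 9. Network spike duration SD recorded on days 5, 7, 9, 12, collapsed as trapezoidal AUC; loss-of-signal fit versus DMSO.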

Experiment [2] is described as follows: CCTE_Shafer_MEA_dev_per_network_spike_spike_number_mean: CCTE's Neural Network Formation Assay for Mean Number of Spikes in a Network Spike, Shafer Lab (AID 2284053).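 For AC50: fitted as decrease in spikes per network spike relative to DMSO.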 The method, boiled down: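 Primary rat cortical neurons on 48-well, 16-electrode MEA plates were exposed from plating to DIV 12, with dosing renewed on DIV 5 and 9. Spikes per network spike (0.05 s peak window) were recorded on DIV 5, 7, 9 and 12 and collapsed as trapezoidal AUC versus DMSO.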

Experiment [3] can be described thus: CCTE_Shafer_MEA_dev_per_network_spike_spike_percent: CCTE's Neural Network Formation Assay for Percent of Spikes in a Network Spike, Shafer Lab (AID 2284054). The method, boiled down: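 Primary rat cortical neurons on 16-electrode MEA wells (PEI-coated, laminin at plating), exposed from day 0 with renewal at DIV 5 and 9; spikes within 0.05 s of network-spike peaks over total spikes, AUC across days 5, 7, 9, 12.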

Experiment [4] can be described thus: CCTE_Shafer_MEA_dev_LDH: CCTE's Lactate Dehydrogenase Assay for Cytotoxicity in the Neural Network Formation Assay, Shafer Lab (AID 2284068; active = hit-call score of the fitted dose curve at least 0.9, where 1 is the maximum;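 note: exposure for twelve days from plating with re-dosing on DIV 5 and 9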). The method, boiled down: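 Primary rat cortical neurons were plated on PEI/laminin MEA plates and exposed from day 0 for twelve days, with compound renewed at DIV 5 and 9. Cytotoxicity was determined by spectrophotometric LDH assay relative to DMSO.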

Experiment [5] in a line: CCTE_Shafer_MEA_dev_mutual_information_norm: CCTE's Neural Network Formation Assay for Mutual Information Normalization, Shafer Lab (AID 2284091).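 For AC50: mutual information between electrodes summarised as area under curve across four recording days; potency is for a decrease in mutual information relative to DMSO.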 Put shortly: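 Rat cortical cultures, 48-well MEA, continuous exposure DIV 0–12 with full media/compound change DIV 5 and 9. Readout: inter-electrode mutual information, AxIS adaptive spike detection; AUC across DIV 5/7/9/12 recordings; DMSO baseline, negative fitting direction.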

The nature of experiment [6]: CCTE_Shafer_MEA_dev_correlation_coefficient_mean: CCTE's Neural Network Formation Assay for Mean Correlation Coefficient, Shafer Lab (AID 2284093).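 For AC50: well mean pairwise spike train correlation integrated as AUC over recording days 5 to 12; potency fitted for loss of correlation relative to DMSO vehicle wells.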 As for the experimental part: CCTE_Shafer_MEA_dev assay is conducted using Axion Biosystems 48 well microelectrode array (MEA) plates and Maestro recording system. Each well of the MEA plate contains a grid of 16 microelectrodes embedded in the culture surface. Electrically active cells, such as neurons, can be cultured over the electrodes, and electrical activity in these cells can be recorded extracellularly. The spontaneous firing of neurons is captured from each electrode on a microsecond timescale providing both temporally and spatially precise data. […] The CCTE_Shafer_MEA_dev assay uses primary cultures of rat cortical neurons. Recordings are made on days post-plating 5, 7, 9 and 12. As these cultures mature over time, neural networks develop functional activity and form cohesive networks in which electrical activity can be highly coordinated. CCTE_Shafer_MEA_dev_correlation_coefficient_mean is 1 of 19 assay components of the CCTE_Shafer_MEA_dev assay. It measures the correlation coefficent of spikes (action potential firings) between every pair of electrodes in a well during a recording in a microelectrode array (MEA) using Axion Biosystems Maestro 768 channel amplifier with the AxIS adaptive spike detector. The pairwise correlations are averaged across active electrodes to report a well-mean value. To collapse across multiple recordings made on days post-plating 5, 7, 9 and 12, the trapezoidal area-under-the-curve of the component is calculated.Data from the assay component CCTE_Shafer_MEA_dev_correlation_coefficient_mean was analyzed into 1 assay endpoint. This assay endpoint, CCTE_Shafer_MEA_dev_correlation_coefficient_mean, was analyzed in the negative analysis fitting direction relative to DMSO as the negative control and baseline of activity. Using a type of functional reporter, gain or loss-of-signal activity can be used to understand electrical activity.
On the day prior to culture, each well was coated thoroughly with 150 uL of 0.05% polyethyleneimine (PEI, Sigma Cat P3143) in 50 mM HEPES (Sigma Cat H7523) at a pH of 8. The plate was incubated at 37C for one hour. PEI was rinsed out with 500 uL of sterile water three times. Plates were stored at 4C until the day of culture. This culture was plated at a seeding density of 1.5 x 10^5 cells/well on a 48-well MEA plate, prepared as described above. Cells were administered via a 25 uL media/laminin ([…]; Sigma Cat L2020-1MG) drop directly onto the microelectrode array, as adding the cells with the laminin results in better attachment than pre-coating with laminin. After 2 hours, an additional 475 uL of cortical media was added and the cells returned to the incubator. Exposure starts at day 0 of plating and is continued over twelve days of network development until the experiment is terminated. Cells are fed with fresh medium on DIV 5 and 9, following the recordings on those days. The entire volume of media in the well is exchanged and any vehicle or compound treatment is renewed. Complete details are found in OP-NHEERL/ISTD/SBB/TJS/2015-03-r0 (available on request, email shafer.tim@epa.gov). Measurement of the electrical activity is non-invasive, and recordings can be made from the same plate over multiple different days of the culture. In cortical neurons, this allows for the measurement of extracellular action potentials over the period during which networks form in the MEA plate.

A short description of experiment [7]: CCTE_Shafer_MEA_acute_AB: CCTE's Alamar Blue Assay for Cytotoxicity in the Neural Acute Assay, Shafer Lab (AID 2284069; active = hit-call score of the fitted dose curve at least 0.9, where 1 is the maximum;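 note: active compounds lower the viability signal compared with DMSO wells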). Put shortly: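 Primary rat cortical neurons on MEA plates, exposed acutely after baseline recording on day 13 or 15 post-plating. Viability by CellTiter Blue resazurin reduction (1:6 reagent dilution), fluorescence 544/590 nm; loss of signal versus DMSO.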
A general note: Alamar Blue is a resazurin reagent that responds to reducing activity.

A short description of experiment [8]: CCTE_Shafer_MEA_dev_AB: CCTE's Alamar Blue Assay for Cytotoxicity in the Neural Network Formation Assay, Shafer Lab (AID 2284083; active = hit-call score of the fitted dose curve at least 0.9, where 1 is the maximum;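 note: twelve days of exposure from plating with re-dosing on DIV 5 and 9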). Put shortly:
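Primary rat cortical neurons on PEI-coated 48-well MEA plates, 1.5 x 10^5 cells/well in laminin drop; compound exposure from day 0 of plating for twelve days, renewed at medium changes on DIV 5 and 9. Viability read as resazurin reduction by fluorescence, relative to DMSO.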

Experiment [9] in a line: IUF_NPC1b_proliferation_BrdU_72hr: Leibniz Research Institute for Environmental Medicine (IUF) 72-hour Neural Progenitor Cell Bromodeoxyuridine (BrdU) Proliferation Assay (NPC1b) (AID 2284207). On the procedure: IUF_NPC1 is a cell-based, multiplexed assay that uses hNPC, a human primary neural progenitor cells, with measurements taken at 72 hours after chemical dosing in a 96-well plate. Human neural progenitor cells (hNPC) are generated from human fetal brain cortex at gestational week (GW) 16-19. Grown in suspension culture and under proliferative conditions (proliferation media and growth factors), these cells represent neural progenitor cell proliferation. In the NPC1 assay, hNPC's are exposed to the test compound for 72h. Cell proliferation is assessed as an increase in sphere area using automated phase contrast imaging and as incorporation of Bromodeoxyuridine (BrdU) during DNA synthesis using a luminescence-based cell proliferation ELISA. In parallel, the cell viability is assessed using an alamar blue viability assay and the cytotoxicity using a lactate dehydrogenase dependent membrane integrity assay.IUF_NPC1b_proliferation_BrdU_72hr is one of 4 assay components measured from the IUF_NPC1 assay. […]

Experiment [10] in a line: IUF_NPC1a_proliferation_area_72hr: Leibniz Research Institute for Environmental Medicine (IUF) 72-hour Neural Progenitor Cell Proliferation Area Assay (NPC1a) (AID 2284208). The method, boiled down: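 Proliferation read as increase in sphere area by phase-contrast imaging over 72 h continuous compound exposure (no renewal) of hNPC spheres grown with EGF/FGF at 37C, 5% CO2. Growth-factor withdrawal served as positive control; DMSO as baseline.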

From PubChem BioAssay (EPA / NIEHS) come the findings set out here.

Structures are written as SMILES. Records with an inconclusive call do not appear. Active and inactive are the calls of the source. Rule for the calls, unless noted: active = hit-call score of the fitted dose curve at least 0.9, where 1 is the maximum; inactive = score below 0.9.

As a reminder, the AC50 is the concentration giving half of the maximal activity seen.

Turning to `Oc1ccccc1`, the outcome in experiment [1], in experiment [2], in [3], in [4], in experiment [5] and in experiment [6] was inactive.
In the case of `CCCCCCCCCCCCO`, the compound was classed as inactive in experiment [7].
In the case of `CO[C@H]1/C=C/O[C@@]2(C)Oc3c(C)c(O)c4c(O)c(c(/C=N/N5CCN(C)CC5)c(O)c4c3C2=O)NC(=O)/C(C)=C\C=C\[C@H](C)[C@H](O)[C@@H](C)[C@@H](O)[C@@H](C)[C@H](OC(C)=O)[C@@H]1C`, in experiment [7], the call was inactive.
As to `c1ccc2ccccc2c1`, the outcome in [1], in experiment [2], in [3], in experiment [4], in experiment [5] and in experiment [6] was inactive.
On to `CC[C@@H]1C[C@H](N(Cc2cc(C(F)(F)F)cc(C(F)(F)F)c2)C(C)=O)c2cc(C(F)(F)F)ccc2N1C(=O)OC(C)C`, for which, in experiment [7], the call was inactive.
The same measure, in the same setting: the same measure for `O=c1[nH]sc2ccccc12`: “inactive”; for `COc1cc(C(=O)NC2CCN(C)CC2)ccc1Nc1ncc2c(n1)N(C1CCCC1)CC(F)(F)C(=O)N2C`: “inactive”.
Consider `CN1C(=O)CC[C@H]1c1cccnc1`, for which the result in [1], in [2], in experiment [3], in experiment [4], in experiment [7] and in [8] was inactive. For the same compound, the call in experiment [5] and in experiment [6] was inactive.
For the compound `Cc1cc2c(cc1C(F)(F)F)N(C(=O)Nc1ccc(Oc3cccnc3C)nc1)CC2`, in experiment [7], the compound was classed as inactive.
On to `CCCCCCCCOC(=O)c1cc(O)c(O)c(O)c1`, for which the compound was called inactive in [7].
On the same count and under the same terms, for `OC12N=C(c3ccccc3)SC1Cc1cc(Cl)ccc12` (centres undefined) the value was “inactive”.
In the case of `CN(C)c1ccc(C(=C2C=CC(=[N+](C)C)C=C2)c2ccc(N(C)C)cc2)cc1`, the AC50 in experiment [7] was 11.2 µM (active).
In the case of `C[C@]12CC[C@@H]3c4ccc(O)cc4CC[C@H]3[C@@H]1CC[C@H]2O`, the outcome in experiment [7] was inactive.
For the compound `Clc1ccccc1C(c1ccccc1)(c1ccccc1)n1ccnc1`, the call in experiment [1], in [2], in experiment [3], in experiment [7], in experiment [5] and in experiment [6] was inactive.
Take `CC(=O)N1CCN(c2ccc(OC[C@H]3CO[C@](Cn4ccnc4)(c4ccc(Cl)cc4Cl)O3)cc2)CC1`: the outcome in [7] was inactive.
As for `CN(C[C@@H](CC[N+]12CCC(C3CCCCC3)(CC1)CC2)c1ccc(Cl)c(Cl)c1)C(=O)c1cc(C(F)(F)F)cc(C(F)(F)F)c1`, the AC50 in [7] is 20 µM (active).
For `O=C1O[C@H]([C@@H](O)CO)C(O)=C1O`, the compound was classed as inactive in experiment [1], in [2], in experiment [7], in experiment [8], in experiment [5] and in experiment [6]. The compound was classed as inactive in experiment [10]. For the same compound, the AC50 in [9] is 0.215 µM (active).
Turning to `CC1=CC(=O)/C(=C(/C)O)C(=O)O1`, the outcome in [7] was inactive.
On the same count and under the same terms, for `CCN(CC)C(=O)c1cc(S(=O)(=O)Cc2ccccc2)c(N2CCC(c3ccccc3)CC2)cc1N(CC)CCN(C)C` the value was “inactive”.
In the case of `CC/C(=C(/CC)c1ccc(O)cc1)c1ccc(O)cc1`, the call in experiment [1], in experiment [7] and in experiment [8] was inactive. Besides, the AC50 was 5.65 µM (active) in [2]; 3.87 µM (active) in [3]; 19.5 µM (active) in experiment [4]; 0.864 µM (active) in [5]; 5.98 µM (active) in experiment [6].
On to `CC(C)(C)c1cc(/C=C2\SC(N)=NC2=O)cc(C(C)(C)C)c1O`, for which, in experiment [7], the compound was classed as inactive.
Still for that read-out and setting: the same measure for `COc1cccc([C@H](O)C2CCN(CCc3ccc(F)cc3)CC2)c1OC`: “inactive”; for `Cc1c2ccccc2c(C)c2c1ccc1ccccc12`: “inactive”.
The same measure, in the same setting: the same measure for `NCc1cccc(C2CCN(C(=O)c3ccc(C#Cc4ccccc4F)o3)CC2)c1`: “inactive”.
For `c1ccc2n[nH]nc2c1`, the compound was called inactive in [7].
Still for that read-out and setting: the same measure for `O=C(O)c1ccccc1-n1cc(C(=O)O)c(=O)c2cc(Nc3c(F)cc(F)cc3Cl)c(Cl)cc21`: “inactive”; for `CN(C)C(=O)C1(N2CCCCC2)CCN(CC[C@@]2(c3ccc(Cl)c(Cl)c3)CN(C(=O)c3ccccc3)CCO2)CC1`: “inactive”.
Still for that read-out and setting: the same measure for `CC(O)CC(C)(C)O` (centres undefined): “inactive”.
As for `NC(=O)c1nc(-c2cccc(-c3cc(F)ccc3OCC(F)(F)C(F)(F)F)c2)n[nH]1`, the compound was classed as inactive in [7].
As to `CC(C)(c1cc(Br)c(O)c(Br)c1)c1cc(Br)c(O)c(Br)c1`, the result in [1], in [2], in experiment [3], in experiment [4], in [7] and in [5] was inactive. Also, the compound was classed as inactive in [6], in experiment [9] and in [10].
